From PubChem BioAssay (Tox21)
Inconclusive results are not listed. Active and inactive are the calls of the source. The call rests on the fitted dose curve; in most records, active means well fitted curve in the direction sought with a large enough effect in the repeat runs; inconclusive means weak or mixed curves; inactive means no such curve, though single readings can be large; an effect the other way counts as inactive or inconclusive.

Columns and labels:
[1] = qHTS RealTime-Glo MT Cell Viability Assay in HepG2 cells - 40 hour (AID 1224870); further: nearly all actives have a fitted effect of over 50% in size
Outline: (§1)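 Real-time viability: cells seeded at 600 per well together with NanoLuc and cell-permeant prosubstrate, compounds added after 5 h incubation. Luminescence tracked at 0, 8, 16, 24, 32 and 40 h of exposure.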

[2] = A CellTox Green Cytotoxicity Assay to monitor cytotoxicity in HEK293 cells - 40 hour (AID 1224871); further: nearly all actives have a fitted effect of over 45% in size
Outline: (§2)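 Homogeneous no-lysis format: HEK293 cell suspension mixed with CellTox Green reagent, seeded, incubated 5 h at 37 C/5% CO2, then dosed by pintool with compound in DMSO.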

[3] = qHTS RealTime-Glo MT Cell Viability Assay in HEK293 cells - 16 hour (AID 1224872); further: top concentration of the series differs between compounds; nearly all actives have a fitted effect of over 50% in size
Outline: (§3)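 Viability tracked continuously by luminescence as live cells reduce a prosubstrate for NanoLuc; HEK293 cells preincubated 5 h, compound-treated at 37 C, and read at 0, 8, 16, 24, 32 and 40 h.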

[4] = qHTS RealTime-Glo MT Cell Viability Assay in HepG2 cells - 8 hour (AID 1224873); further: nearly all actives have a fitted effect of over 55% in size
Outline: as §1

[5] = qHTS RealTime-Glo MT Cell Viability Assay in HEK293 cells - 40 hour (AID 1224874); settings: RealTime-Glo luminescence; max response: stronger effect = lower value; further: nearly all actives have a fitted effect of over 50% in size
Outline: (§4)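 Measured as luminescence from the same continuously cultured HEK293 wells at successive time points (0, 8, 16, 24, 32, 40 h) after compound addition. Reagent present from seeding; dosing at 5 h; incubation 37 C.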

[6] = A CellTox Green Cytotoxicity Assay to monitor cytotoxicity in HEK293 cells - 24 hour (AID 1224875); further: series mostly up to about 77 µM; nearly all actives have a fitted effect of over 45% in size
Outline: as §2

[7] = A CellTox Green Cytotoxicity Assay to monitor cytotoxicity in HepG2 cells - 16 hour (AID 1224876); further: nearly all actives have a fitted effect of over 45% in size
Outline: (§5)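 Fluorescent DNA-binding dye, 600 HepG2 cells/well, 5 h preincubation then compound in DMSO; same plates read at 0–40 h, 37 C.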

[8] = qHTS RealTime-Glo MT Cell Viability Assay in HepG2 cells - 32 hour (AID 1224877); further: nearly all actives have a fitted effect of over 55% in size
Outline: (§6)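 Viability was tracked continuously by NanoLuc luminescence from prosubstrate reduced by living HepG2 cells, at successive time points over 40 h of compound exposure. Cells with reagent were preincubated 5 h at 37 °C before compound addition.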

[9] = A CellTox Green Cytotoxicity Assay to monitor cytotoxicity in HepG2 cells - 24 hour (AID 1224878); further: nearly all actives have a fitted effect of over 45% in size
Outline: as §5

[10] = A CellTox Green Cytotoxicity Assay to monitor cytotoxicity in HepG2 cells - 40 hour (AID 1224879); further: nearly all actives have a fitted effect of over 40% in size
Outline: as §5

[11] = qHTS RealTime-Glo MT Cell Viability Assay in HEK293 cells - 0 hour (AID 1224880)
Outline: as §4

[12] = A CellTox Green Cytotoxicity Assay to monitor cytotoxicity in HEK293 cells - 32 hour (AID 1224881); further: nearly all actives have a fitted effect of over 40% in size
Outline: as §2

[13] = A CellTox Green Cytotoxicity Assay to monitor cytotoxicity in HepG2 cells - 0 hour (AID 1224882); further: nearly all actives have a fitted effect of over 35% in size
Outline: as §5

[14] = A CellTox Green Cytotoxicity Assay to monitor cytotoxicity in HepG2 cells - 32 hour (AID 1224883); further: nearly all actives have a fitted effect of over 50% in size
Outline: as §5

[15] = A CellTox Green Cytotoxicity Assay to monitor cytotoxicity in HEK293 cells - 8 hour (AID 1224884); further: nearly all actives have a fitted effect of over 35% in size
Outline: as §2

[16] = qHTS RealTime-Glo MT Cell Viability Assay in HepG2 cells - 16 hour (AID 1224885); further: nearly all actives have a fitted effect of over 50% in size
Outline: as §6

[17] = qHTS RealTime-Glo MT Cell Viability Assay in HEK293 cells - 8 hour (AID 1224887)
Outline: as §4

[18] = A CellTox Green Cytotoxicity Assay to monitor cytotoxicity in HEK293 cells - 16 hour (AID 1224888); further: nearly all actives have a fitted effect of over 35% in size
Outline: as §2

[19] = qHTS RealTime-Glo MT Cell Viability Assay in HepG2 cells - 0 hour (AID 1224889); further: nearly all actives have a fitted effect of over 50% in size
Outline: as §6

[20] = qHTS RealTime-Glo MT Cell Viability Assay in HEK293 cells - 24 hour (AID 1224886)
Outline: as §3
On the % scale 0 is the no-effect control and ±100 the full control effect.

CCCCOc1ccc(N)cc1
inactive: Potency [1] | Potency [2] | Potency [3] | outcome [4] | max response [5] 0.387% | Potency [6] | Potency [7] | Potency [8] | Potency [9] | Potency [10] | Potency [11] | Potency [12] | Potency [13] | Potency [14] | Potency [15] | outcome [16] | Potency [17] | Potency [18] | Potency [19]

CCOc1ccc(NC(C)=O)cc1N
inactive: Potency [1] | Potency [2] | Potency [3] | outcome [4] | max response [5] 3.81% | Potency [6] | Potency [7] | Potency [8] | Potency [9] | Potency [10] | Potency [11] | Potency [12] | Potency [13] | Potency [14] | outcome [16] | Potency [20] | Potency [17] | Potency [18] | Potency [19]

C=CC(=O)NC(C)(C)C
inactive: Potency [1] | Potency [2] | Potency [3] | outcome [4] | max response [5] 1.33% | Potency [6] | Potency [7] | Potency [8] | Potency [9] | Potency [10] | Potency [11] | Potency [12] | Potency [13] | Potency [14] | outcome [16] | Potency [20] | Potency [17] | Potency [19]

COC=O
inactive: activity change, negative = cytotoxic [1] 0.3% [at 6.97 µM] | cytotoxicity increase [2] -12.8% [at 6.97 µM] | activity change, negative = cytotoxicity [3] 11.7% [at 6.97 µM] | viability change, negative = cytotoxic [4] 6.21% [at 6.97 µM] | max response [5] 19.4% | activity change [6] -10.8% [at 6.97 µM, stronger effect = higher value] | cytotoxicity increase [7] -4.94% [at 6.97 µM] | activity change, negative = cytotoxic [8] 2.87% [at 6.97 µM] | cytotoxicity [9] -6.04% [at 6.97 µM] | cytotoxicity increase [10] -7.18% [at 6.97 µM] | activity change, negative = cytotoxicity [11] -6.16% [at 6.97 µM] | cytotoxicity increase [12] -12.1% [at 6.97 µM] | cytotoxicity [13] 0.137% [at 6.97 µM] | cytotoxicity increase [14] -4.32% [at 6.97 µM] | cytotoxicity increase [15] -11.8% [at 6.97 µM] | activity change, negative = cytotoxicity [20] 14.1% [at 6.97 µM] | activity change, negative = cytotoxicity [17] 3.22% [at 6.97 µM] | activity change, negative = cytotoxicity [19] -11.5% [at 6.97 µM]

O=C(C1CCCCC1)N1CC(=O)N2CCCc3ccccc3C2C1 (stereo unspecified)
inactive: Potency [1] | Potency [2] | Potency [3] | outcome [4] | max response [5] -23.1% | Potency [6] | Potency [7] | Potency [8] | Potency [9] | Potency [10] | Potency [11] | Potency [12] | Potency [13] | Potency [14] | Potency [15] | outcome [16] | Potency [20] | Potency [17] | Potency [18] | Potency [19]

CCCOC(C)=O
inactive: Potency [1] | Potency [2] | Potency [3] | outcome [4] | max response [5] -1.95% | Potency [6] | Potency [7] | Potency [8] | Potency [9] | Potency [10] | Potency [11] | Potency [12] | Potency [14] | Potency [15] | outcome [16] | Potency [20] | Potency [17] | Potency [18] | Potency [19]

CNc1ccccc1
inactive: Potency [1] | Potency [2] | Potency [3] | outcome [4] | max response [5] 4.77% | Potency [6] | Potency [7] | Potency [8] | Potency [9] | Potency [10] | Potency [11] | Potency [12] | Potency [13] | Potency [14] | Potency [15] | outcome [16] | Potency [20] | Potency [17] | Potency [18] | Potency [19]

C=CC(O)CCCCC (stereo unspecified)
inactive: Potency [1] | Potency [2] | Potency [3] | outcome [4] | max response [5] 0.0439% | Potency [6] | Potency [7] | Potency [8] | Potency [9] | Potency [10] | Potency [11] | Potency [12] | Potency [13] | Potency [14] | Potency [15] | outcome [16] | Potency [20] | Potency [17] | Potency [18] | Potency [19]

CC(C)CCCCCCCOC(=O)c1ccc(C(=O)OCCCCCCCC(C)C)c(C(=O)OCCCCCCCC(C)C)c1
inactive: Potency [1] | Potency [2] | Potency [3] | outcome [4] | max response [5] 11.4% | Potency [6] | Potency [7] | Potency [8] | Potency [9] | Potency [10] | Potency [11] | Potency [12] | Potency [14] | Potency [15] | outcome [16] | Potency [20] | Potency [17] | Potency [19]

CC(C)Oc1ccccc1O
inactive: Potency [1] | Potency [2] | Potency [3] | outcome [4] | max response [5] 2.84% | Potency [6] | Potency [7] | Potency [8] | Potency [9] | Potency [10] | Potency [11] | Potency [12] | Potency [13] | Potency [14] | Potency [15] | outcome [16] | Potency [17] | Potency [18] | Potency [19]

Cc1cc(C)c(C)c(O)c1
inactive: Potency [1] | Potency [2] | Potency [3] | outcome [4] | max response [5] 0.904% | Potency [6] | Potency [7] | Potency [8] | Potency [9] | Potency [10] | Potency [11] | Potency [12] | Potency [14] | Potency [15] | outcome [16] | Potency [17] | Potency [18] | Potency [19]

C=C[Si](OCC)(OCC)OCC
inactive: Potency [1] | Potency [2] | Potency [3] | outcome [4] | max response [5] 11.4% | Potency [6] | Potency [7] | Potency [8] | Potency [9] | Potency [10] | Potency [11] | Potency [12] | Potency [13] | Potency [14] | outcome [16] | Potency [20] | Potency [17] | Potency [18] | Potency [19]

O=c1[nH]nc(-c2ccc([N+](=O)[O-])o2)o1
inactive: Potency [1] | Potency [2] | Potency [3] | outcome [4] | max response [5] -1.91% | Potency [6] | Potency [7] | Potency [8] | Potency [9] | Potency [10] | Potency [11] | Potency [12] | Potency [13] | Potency [14] | Potency [15] | outcome [16] | Potency [20] | Potency [17] | Potency [19]
